Assay results as given in PubChem BioAssay.
Calls of active or inactive are those of the source. Unless noted, how the calls were made is not given here.

Legend:
[1] = compounds binding Alexa647 anti-His antibody – biochemical, small-molecule microarray, 635 nm fluorescence, artefact control for SMM control protein annotation, primary screen (AID 1128); settings: higher = more signal;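 further: score merges feature fluorescence with signal-to-noise for each printed compound spot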
[2] = system: Human papillomavirus type 1a E7 protein (residues 1-88); experiment: HPV1a E7 small-molecule binders, primary screen, biochemical, small-molecule microarray, residues 1-88, 635 nm (AID 1129); settings: small-molecule microarray binding, fluorescence 635 nm; higher = more signal
[3] = target: Focal adhesion kinase 1 (Homo sapiens) (UniProt Q05397); experiment: PTK2 protein binding on printed compound slides – biochemical, small-molecule microarray, 635/667 nm fluorescence, BSA, DTT, primary screen (AID 1130); settings: 635 nm fluorescence, higher = more signal;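 further: composite of spot emission at 667 nm and signal to noise over triplicate slides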
[4] = system: Fibrinogen (Alexa647-labelled); experiment: Alexa647-fibrinogen binding to printed small molecules – biochemical, small-molecule microarray, 635/667 nm fluorescence, artefact control for SMM control-protein annotation, profiling panel (AID 1131); settings: fibrinogen-A647 binding fluorescence, higher = more signal;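 further: z-score merges 667 nm fluorescence with per-spot signal-to-noise over triplicate slides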
[5] = target: Follistatin (Homo sapiens) (UniProt P19883); experiment: FST protein binding to printed compounds – biochemical, small-molecule microarray, 635/667 nm fluorescence, primary screen (AID 1132); settings: 635 nm fluorescence, higher = more signal
[6] = target: Fibroblast growth factor 2 (Homo sapiens) (UniProt P09038); experiment: basic fibroblast growth factor binding to printed compounds – biochemical, small-molecule microarray, 635/667 nm fluorescence, primary screen (AID 1133); settings: FGF2, fluorescence 635/667, higher = more signal
[7] = JC-1 mitochondrial potential readout, lung cancer cells – cell-based, A549, JC-1 fluorescence, basal, 24 h, 100 nL, profiling panel (AID 1138); settings: higher = more signal;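 further: A549 lung adenocarcinoma cells under basal conditions with no added stimulus; test concentration not given here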
Lefty1 = Lefty1 protein binding to printed compounds – biochemical, small-molecule microarray, 635/667 nm fluorescence, primary screen (AID 1139); settings: fluorescence 635/667, higher = more signal
[8] = system: wheat germ agglutinin (Triticum aestivum), Alexa647-labelled; experiment: Alexa647-WGA lectin binding to printed small molecules – biochemical, small-molecule microarray, 635/667 nm fluorescence, artefact control for SMM control-protein annotation, profiling panel (AID 1140); settings: WGA-A647 binding, 635 nm fluorescence, higher = more signal;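 further: score merges 667 nm feature emission with signal to noise over triplicate slides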
[9] = target: Luciferin 4-monooxygenase (Photinus pyralis) (UniProt P08659); experiment: inhibition of purified Photinus pyralis luciferase – biochemical, luminescence, purified enzyme, 2006 set, primary screen (AID 1141); settings: purified firefly luciferase, SteadyGlo luminescence, 30 min; higher = more signal, called active from +8 up or from −8 down;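 further: cell-free assay with purified firefly luciferase at 100 ng per well in PBS; test concentration not given here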
[10] = system: Wnt5a (protein binding on small-molecule microarray); experiment: small molecules binding Wnt5a protein – biophysical, small-molecule microarray, 635/667 nm fluorescence, primary screen (AID 1142); settings: 635 nm fluorescence, higher = more signal;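 further: fluorescence read at 667 nm with signal to noise per printed feature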
[11] = ATP-based viability of Huh7 replicon cells – cell-based, CellTiter-Glo luminescence, basal, 48 h, cytotoxicity control for HCV replication inhibitor project, primary screen (AID 1143); settings: higher = more signal, called active from +8 up or from −8 down;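 further: Huh7 hepatoma cells carrying a hepatitis C replication reporter with no stimulus; test concentration not given here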
[12] = Pseudomonas biofilm growth suppression – PAO1 strain, BacTiter-Glo luminescence, LB-PBS, primary screen (AID 1144); settings: P. aeruginosa PAO1 biofilm, 12 h, higher = more signal
[13] = basal CRE-LacZ reporter activity in PC12 – cell-based, unstimulated, primary screen (AID 1145); settings: no forskolin, luminescence, 4.5 h, higher = more signal, called active from +8 up or from −8 down
[14] = forskolin-driven CRE-LacZ activity in PC12 – cell-based, CRE-LacZ reporter, forskolin-stimulated, primary screen (AID 1146); settings: luminescence, 4.5 h, higher = more signal, called active from +8 up or from −8 down;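 further: PC12 cells with 6xCRE LacZ reporter stimulated by forskolin 10 µM; beta-galactosidase reporter signal reflecting CREB driven transcription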
[15] = target: Streptavidin (Streptomyces avidinii) (UniProt P22629); experiment: compounds binding control protein streptavidin – biophysical, small-molecule microarray, 635/667 nm fluorescence, artefact control for SMM compound annotation, primary screen (AID 1147); settings: higher = more signal;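 further: signal reflects streptavidin binding to arrayed compounds as a control protein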
[16] = probe aInhba binding on compound microarray – biochemical, small-molecule microarray, 635/667 nm fluorescence, primary screen (AID 1148); settings: higher = more signal;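 further: score merges 667nm spot fluorescence with signal-to-noise for antibody binding to printed compounds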
Torsin-1A (Homo sapiens) [17] = target: Torsin-1A (Homo sapiens) (UniProt O14656); experiment: TOR1A wild-type binding on microarray – cell lysate, small-molecule microarray, lysate, 635/667 nm, primary screen (AID 1149); settings: COS7 hTOR1A-WT lysate, 635 nm fluorescence, higher = more signal
Torsin-1A (Homo sapiens) [18] = target: Torsin-1A (Homo sapiens) (UniProt O14656); experiment: torsin A mutant lysate binding on microarrays – cell lysate, small-molecule microarray, COS7 lysate, 635/667 nm fluorescence, primary screen (AID 1150); settings: COS7 hTOR1A mutant lysate, 635 nm fluorescence, higher = more signal;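 further: score pools 667 nm emission and signal to noise measuring lysate protein binding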
[19] = system: Sonic hedgehog protein (Shh); experiment: Sonic hedgehog microarray binding compounds – biochemical, small-molecule microarray, 635/667 nm fluorescence, primary screen (AID 1151); settings: 635 nm fluorescence, higher = more signal;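 further: Shh protein binding to compounds spotted on small-molecule microarray slides; score combines spot fluorescence intensity with signal-to-noise across triplicate slides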

Sequence of Focal adhesion kinase 1 (Homo sapiens) (Q05397 whole entry, looked up): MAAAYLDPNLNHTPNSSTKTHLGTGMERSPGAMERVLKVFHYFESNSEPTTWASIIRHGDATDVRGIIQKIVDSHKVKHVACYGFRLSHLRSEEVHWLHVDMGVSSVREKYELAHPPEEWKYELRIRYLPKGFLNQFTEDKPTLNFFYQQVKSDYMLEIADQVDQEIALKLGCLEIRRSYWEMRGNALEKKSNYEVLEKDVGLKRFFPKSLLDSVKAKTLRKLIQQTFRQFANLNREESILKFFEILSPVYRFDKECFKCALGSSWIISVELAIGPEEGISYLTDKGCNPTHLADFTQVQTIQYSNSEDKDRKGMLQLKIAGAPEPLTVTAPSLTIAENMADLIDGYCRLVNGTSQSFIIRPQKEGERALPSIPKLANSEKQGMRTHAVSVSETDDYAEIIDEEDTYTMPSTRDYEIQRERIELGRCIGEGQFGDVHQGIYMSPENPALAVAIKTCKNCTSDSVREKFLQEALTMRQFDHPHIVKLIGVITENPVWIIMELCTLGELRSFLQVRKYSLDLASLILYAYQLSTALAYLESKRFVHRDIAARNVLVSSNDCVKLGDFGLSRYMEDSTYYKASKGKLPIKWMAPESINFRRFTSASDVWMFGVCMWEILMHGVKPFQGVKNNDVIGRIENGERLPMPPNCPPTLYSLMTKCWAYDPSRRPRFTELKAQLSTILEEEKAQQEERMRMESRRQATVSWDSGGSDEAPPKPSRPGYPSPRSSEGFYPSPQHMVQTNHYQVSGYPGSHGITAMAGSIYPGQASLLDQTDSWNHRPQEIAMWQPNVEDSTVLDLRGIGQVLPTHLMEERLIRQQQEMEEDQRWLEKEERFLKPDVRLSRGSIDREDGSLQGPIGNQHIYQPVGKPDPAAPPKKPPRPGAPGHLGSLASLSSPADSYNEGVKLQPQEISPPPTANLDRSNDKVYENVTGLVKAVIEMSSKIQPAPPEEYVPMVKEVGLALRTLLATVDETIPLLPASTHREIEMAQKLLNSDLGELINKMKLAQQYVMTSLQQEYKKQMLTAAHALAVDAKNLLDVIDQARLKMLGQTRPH
Sequence of Follistatin (Homo sapiens) (P19883 whole entry, looked up): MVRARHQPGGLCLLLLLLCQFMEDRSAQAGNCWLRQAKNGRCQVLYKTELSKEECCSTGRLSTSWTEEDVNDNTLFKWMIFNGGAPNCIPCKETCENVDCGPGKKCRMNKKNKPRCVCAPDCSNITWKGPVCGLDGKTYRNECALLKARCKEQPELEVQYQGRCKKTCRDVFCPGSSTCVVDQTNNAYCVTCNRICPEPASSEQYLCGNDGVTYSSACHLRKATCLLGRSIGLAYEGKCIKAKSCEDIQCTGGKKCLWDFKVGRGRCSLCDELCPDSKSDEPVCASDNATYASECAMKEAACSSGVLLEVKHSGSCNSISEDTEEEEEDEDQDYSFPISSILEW
Sequence of Streptavidin (Streptomyces avidinii) (P22629 whole entry, looked up): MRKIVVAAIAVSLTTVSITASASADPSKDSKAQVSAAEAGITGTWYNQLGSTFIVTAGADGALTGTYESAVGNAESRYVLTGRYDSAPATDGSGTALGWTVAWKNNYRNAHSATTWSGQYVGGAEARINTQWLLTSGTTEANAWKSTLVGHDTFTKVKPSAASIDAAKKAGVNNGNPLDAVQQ
Sequence of Luciferin 4-monooxygenase (Photinus pyralis) (P08659 whole entry, looked up): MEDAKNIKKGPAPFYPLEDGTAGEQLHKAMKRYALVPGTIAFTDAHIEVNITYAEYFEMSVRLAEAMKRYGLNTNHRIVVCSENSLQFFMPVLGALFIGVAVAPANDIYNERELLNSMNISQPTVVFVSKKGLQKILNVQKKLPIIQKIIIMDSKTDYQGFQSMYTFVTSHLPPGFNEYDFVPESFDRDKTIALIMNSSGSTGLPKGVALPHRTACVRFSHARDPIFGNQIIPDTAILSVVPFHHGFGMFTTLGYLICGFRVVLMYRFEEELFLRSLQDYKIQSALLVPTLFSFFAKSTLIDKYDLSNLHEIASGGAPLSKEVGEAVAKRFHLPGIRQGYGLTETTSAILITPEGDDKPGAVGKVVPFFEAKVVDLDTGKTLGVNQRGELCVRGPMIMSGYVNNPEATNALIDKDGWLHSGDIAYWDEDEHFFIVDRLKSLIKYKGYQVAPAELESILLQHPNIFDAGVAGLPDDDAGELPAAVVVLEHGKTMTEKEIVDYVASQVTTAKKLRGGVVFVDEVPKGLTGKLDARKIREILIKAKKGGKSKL
Sequence of Fibroblast growth factor 2 (Homo sapiens) (P09038 whole entry, looked up): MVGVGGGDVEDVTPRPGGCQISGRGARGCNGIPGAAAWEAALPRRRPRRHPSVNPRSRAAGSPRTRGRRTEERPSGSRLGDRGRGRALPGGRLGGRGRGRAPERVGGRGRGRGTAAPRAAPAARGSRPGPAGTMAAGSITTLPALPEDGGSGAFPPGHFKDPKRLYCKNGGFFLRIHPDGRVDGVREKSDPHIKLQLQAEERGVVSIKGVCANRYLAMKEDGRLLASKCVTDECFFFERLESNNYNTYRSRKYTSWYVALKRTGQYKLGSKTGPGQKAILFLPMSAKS
Sequence of Torsin-1A (Homo sapiens) (O14656 whole entry, looked up): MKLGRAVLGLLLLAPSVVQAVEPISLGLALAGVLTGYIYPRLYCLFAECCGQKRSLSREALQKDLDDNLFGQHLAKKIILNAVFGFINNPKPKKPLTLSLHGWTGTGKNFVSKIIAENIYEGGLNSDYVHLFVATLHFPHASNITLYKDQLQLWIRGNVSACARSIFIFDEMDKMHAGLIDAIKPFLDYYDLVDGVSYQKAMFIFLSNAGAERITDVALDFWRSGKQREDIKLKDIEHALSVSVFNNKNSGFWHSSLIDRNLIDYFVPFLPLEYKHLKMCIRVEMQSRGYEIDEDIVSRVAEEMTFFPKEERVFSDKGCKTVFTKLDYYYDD

SMILES	composite z-score [1]	composite z-score [2]	composite z-score [3]	composite z-score [4]	composite z-score [5]	composite z-score [6]	z-score [7]	composite z-score (Lefty1)	composite z-score [8]	z-score [9]	composite z-score [10]	z-score [11]	z-score [12]	z-score [13]	z-score [14]	composite z-score [15]	composite z-score [16]	composite z-score (Torsin-1A (Homo sapiens) [17])	composite z-score (Torsin-1A (Homo sapiens) [18])	composite z-score [19]
COC(=O)C1=CC(CCCO)=CC(C2CC2)N(C)C=C1C(=O)OC (stereo not given)	-0.153	-0.308	0.623	-0.828	-0.157	-0.539	0.511	-0.285	1.26	0.727 (inactive)	0.0676	-2.82 (inactive)	-1.59 (inactive)	-0.581 (inactive)	0.214 (inactive)	-0.326	-0.152	0.564	0.289	-0.526
CN1C(=O)C2C=CC(C(O)c3ccccn3)N(N(c3ccccc3)c3ccccc3)C2C1=O (stereo not given)	0.375	0.669	0.0673	0.66	0.82	0.397	0.613	0.0714	0.747	-0.009 (inactive)	0.485	0.346 (inactive)	-1.26 (inactive)	0.0569 (inactive)	-0.164 (inactive)	-0.0902	0.167	0.678	0.291	0.424
COC(=O)[C@@]1(Cc2ccc(OC)cc2)[C@H]2c3cc(C(=O)N(C)C)n(Cc4ccc(Cl)c(C(F)(F)F)c4)c3C[C@H]2CN1C(=O)c1ccccc1	1.99	1.22	0.71	0.982	0.655	-0.451	0.0187	-0.68	1.22	1.65 (inactive)	0.758	-2.81 (inactive)	0.275 (inactive)	2.87 (inactive)	2.18 (inactive)	0.725	0.515	-0.213	0.234	-0.988
CC(C)C(CO)N1C(=O)[C@@H]2C3C(=O)OCCC/C=C\[C@H]3OC23C=CCN(C(C)(C)C)C(=O)[C@@H]13 (stereo not given in full)	-0.539	-0.768	-0.147	-2.19	-0.895	-0.363	-0.0938	-0.404	-1.04	-0.197 (inactive)	-0.0407	-0.162 (inactive)	1.19 (inactive)	-0.0778 (inactive)	-0.205 (inactive)	-0.542	-0.231	0.16	0.3	0.5
COCCOC(=O)N1C(=O)[C@@]2(c3cc(C#Cc4ccc(OC)cc4)ccc31)[C@H](c1ccccc1OCCO)N1[C@H](c3ccccc3)[C@H](c3ccccc3)OC(=O)[C@H]1[C@@H]2C(=O)N1CCCCCCC1	0.623	1.2	0.701	-0.183	1.51	1.73	-0.775	1.23	1.33	-0.246 (inactive)	1.28	-4.35 (inactive)	-2.23 (inactive)	-1.42 (inactive)	-0.693 (inactive)	2.64	1.56	2.72	2.09	2.04
C=CC[C@]1(C(=O)O)COC(c2ccc(OCCCO)cc2)=N1	1.53	0.205	-0.0931	0.219	0.372	-0.105	0.0454	0.378	0.342	-0.497 (inactive)	-0.0405	0.543 (inactive)	-0.852 (inactive)	1.46 (inactive)	0.123 (inactive)	-0.447	-0.103	-0.0985	0.338	0.0518
COCCOC(=O)N1C(=O)[C@@]2(c3cc(C#CCCO)ccc31)[C@H](C(=O)Nc1nc3ccccc3s1)[C@H]1C(=O)O[C@H](c3ccccc3)[C@H](c3ccccc3)N1[C@@H]2c1ccccc1OCCO	1.87	1.2	0.764	0.866	1.12	0.69	-2.25	0.573	0.902	-0.551 (inactive)	0.585	-1.41 (inactive)	0.235 (inactive)	-0.0526 (inactive)	0.595 (inactive)	0.968	0.949	0.759	1.12	0.881
COCCOC(=O)N1C(=O)[C@@]2(c3cc(C#Cc4ccc(OC)cc4)ccc31)[C@H](C(=O)Nc1nc3ccccc3s1)[C@H]1C(=O)O[C@H](c3ccccc3)[C@H](c3ccccc3)N1[C@@H]2c1ccc(O)cc1	-0.0507	1.13	0.0931	0.965	1.29	1.09	-2.26	1.18	0.927	-0.0504 (inactive)	0.472	-3.43 (inactive)	-1.8 (inactive)	-1.83 (inactive)	0.673 (inactive)	0.768	0.266	0.198	0.811	1.91
CC(C)N1C(=O)C[C@@](C(=O)NCCCN(C)C)(c2ccc([N+](=O)[O-])cc2)[C@H]1c1ccc(CO)cc1	-0.616	-0.605	-0.519	0.47	0.316	0.875	-0.488	-0.0831	-0.0539	-0.287 (inactive)	-0.0942	-1.38 (inactive)	0.574 (inactive)	0.764 (inactive)	0.0255 (inactive)	-0.36	-0.157	-0.0639	0.46	0.249
O=C1C[C@@](C(=O)NCCN2CCOCC2)(c2ccc([N+](=O)[O-])cc2)[C@@H](c2ccc(CO)cc2I)N1C1CCCCC1	1.27	1.24	0.211	-0.415	1.15	0.94	1.8	0.992	0.308	1.35 (inactive)	0.642	-4.95 (inactive)	-1.36 (inactive)	0.0279 (inactive)	-1.11 (inactive)	-0.0491	-0.0468	-0.308	0.896	1.92
